# High-throughput results (PubChem)
# A selection: hits, their analogues and other compounds. The true share with any hit is near 4.3%.
# D3 ag: activates the human D3 dopamine receptor. D3R DiscoveRx beta-arrestin cells, luminescence, 90 min. max activation, %. 410,000 tested, 0.58% active; in the data active = max activation above about 30%; also: 0% is about no effect
# Target sequence (P35462 whole entry, looked up): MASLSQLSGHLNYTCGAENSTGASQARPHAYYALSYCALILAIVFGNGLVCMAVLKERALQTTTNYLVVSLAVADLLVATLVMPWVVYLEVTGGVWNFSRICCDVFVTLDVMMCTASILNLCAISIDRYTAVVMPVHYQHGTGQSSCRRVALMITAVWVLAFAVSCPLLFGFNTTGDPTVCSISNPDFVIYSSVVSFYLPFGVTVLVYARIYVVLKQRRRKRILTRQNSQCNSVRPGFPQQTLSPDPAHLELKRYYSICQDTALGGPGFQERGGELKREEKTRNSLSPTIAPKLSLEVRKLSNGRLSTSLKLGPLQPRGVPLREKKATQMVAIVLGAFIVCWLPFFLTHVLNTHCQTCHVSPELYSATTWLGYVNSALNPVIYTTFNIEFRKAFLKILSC
#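 Agonist-mode cell screen: cells plated at 1500/well and incubated overnight at 37 °C, then exposed to library compounds for 90 min at 37 °C. Detection reagent was added for 30–60 min at room temperature, and luminescence was read.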
# GLP1R ag: activates the human GLP-1 receptor; AID 624172; 380,000 tested, 0.007% active; P43220; HEK293 GLP-1R CRE-luciferase, luminescence, 4-6 h; cells express a hypersensitive GLP-1R form; Potency, µM (highest dose often 45.6 µM), for the others: top-dose activation, actives largely listed as activators; also: potency is read from the fitted curve at half-maximal effect; % of control where 0% means no effect
# D3 antag: antagonists of human D3 dopamine receptor; P35462; D3R cells, DiscoveRx beta-arrestin luminescence, antagonist mode; hits give low values; max response, negative = inhibition, %; 360,000 tested, 2.5% active; in the data active = max response below about -50%; inconclusive = no clear call, values can overlap the other calls; also: % is scaled to controls: 0 for no effect and ±100 for the full control effect
#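 Cells plated overnight at 1500 cells/well, then exposed to library compounds with dopamine controls for 90 minutes at 37 degrees C. DiscoveRx reagent added for 30–60 minutes at room temperature; luminescence read, quantitative HTS format.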
# GLP1R inv ag: inverse agonists of human GLP-1 receptor. P43220. Potency, µM (top dose mostly 38.3 µM), inactives show at the highest dose activity change, negative = inhibition, hits mostly inhibitors. HEK293 GLP-1R CRE-luciferase, luminescence, 24 h; GLP-1R form is constitutively active. AID 624417. 410,000 tested, 1.6% active; also: potency is read from the fitted curve at half-maximal effect; % is scaled to controls: 0 for no effect and ±100 for the full control effect; nearly all actives have a fitted effect of over 55% in size
#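 Stable HEK293 clone (constitutively active GLP-1R + cAMP-response luciferase); 200 cells/uL plated, 12 h pre-culture, compound 24 hr, 37 deg C/5% CO2; detection reagent 12 min RT; luminescence.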
# The depositor's hits bear a star; ? = inconclusive; . = not tested or not shown. Unless noted, calls follow the shape of the dose curve; as a rule, active = well fitted curve in the direction sought with a large enough effect; inconclusive = small, poorly fitted or top-dose-only effect, or another doubt; inactive = no such curve, though single readings can be large; an effect the other way counts as inactive or inconclusive.
SMILES,D3 ag,GLP1R ag,D3 antag,GLP1R inv ag
O=C(CN(c1ccccc1)S(=O)(=O)c1ccccc1)N1CCN(Cc2ccc3c(c2)OCO3)CC1,-20,-2%,-67*,?
CN1CCN(C(=O)C23CC4CC(C)(CC(C)(C4)C2)C3)CC1,-21,2%,-71*,?
Cc1cc(C)nc(SCc2ccc(C(=O)NNC(=O)Nc3cccc(Cl)c3)cc2)n1,-6,-35%,-58*,?
Cc1ccc(CNC(=O)c2cc(=O)c3cc(C)c(C)cc3o2)cc1,-6,.,.,2%
COc1ccc(NC(=O)c2oc3c(c2C)-c2nn(Cc4c(F)cccc4Cl)cc2CC3)c(OC)c1,-4,.,.,-8%
O=C(NCC(c1ccco1)N1CCN(c2ccccc2)CC1)C(=O)NC1CCCC1 (configuration not stated),9,-2%,18,-4%
CC1C(=NO)C(C)C(c2ccccc2)NC1c1ccccc1 (configuration not stated),0,-3%,-8,0%
O=C(CCN1C(=O)COc2ccccc21)NCCN1CCN(c2ccccc2F)CC1,-18,0%,-64*,?
COC(=O)c1ccc(CNC(=O)c2nc(Cn3nc(C)c(Br)c3C)no2)cc1,-14,-7%,.,4%
COc1ccc(N2CCN(Cc3nc(Cc4cccc(F)c4)no3)C(C)C2)cc1 (configuration not stated),8,1%,-2,5.6µM*
COc1cc2nc(N3CCN(c4cc(C)ccc4C)CC3)nc(N)c2cc1OC,12,-8%,-25,5µM*
Cc1nn(Cc2ccc(Cl)c(Cl)c2)c(C)c1NC(=O)c1cc(CC(C)C)on1,2,-2%,-7,3.2µM*
CCOC(=O)C(NC(=O)c1ccccc1Cl)(Nc1ccc(C)c(C)c1)C(F)(F)F (configuration not stated),-1,-4%,-7,-29%
O=c1ccc2c(-c3ccccc3)c3ccc(O)cc3oc-2c1,12,5%,33,55%
CCCNC(=O)c1nnsc1S(=O)c1ccc(Cl)cc1 (configuration not stated),-21,-4%,-78*,?
COc1cccc(-c2cnc3c(NC=O)cc(-c4cccc(C(=O)N(C)C)c4)cn23)c1,72*,21%,3,?
Cc1ccc(S(=O)(=O)c2nnn(CC(=O)Nc3ccccc3C)c2N)cc1,-3,-2%,.,-13%
CN1CCC(N(C)S(=O)(=O)c2ccc(NC(=O)COc3ccc(Br)cc3Cl)cc2)CC1,-17,-8%,-18,2µM*
COc1ccc(CN2CCc3ccccc3C2)cc1Br,-7,22%,-92*,?
CCCCCCC1CCC(C(=O)Nn2c(C)nc3ccccc3c2=O)CC1 (configuration not stated),30*,0%,18,?
O=C(CSc1cn(CCNC(=O)c2c(F)cccc2F)c2ccccc12)Nc1ccccc1F,1,0%,.,-9%
Cc1cc(C)c2nc(N(CCCN(C)C)C(=O)C3=COCCO3)sc2c1,-8,-9%,-2,4.5µM*
Cc1cc(N)n2ncc(-c3ccc(F)cc3)c2n1,7,8%,25,4%
CCOC(=O)Cn1cccc1-c1nc(-c2ccc(OC)cc2)c(-c2ccc(OC)cc2)s1,1,3%,.,.
COC(=O)c1cc2ccc(OC)cc2c2cc(OC)c(OC)cc12,80*,-1%,136,-18%
SMILES,D3 ag,GLP1R ag,D3 antag,GLP1R inv ag
CN(C)c1ccc(NC(=O)CCN2CCN(c3ccccn3)CC2)cc1,95*,4%,-4,-12%
COc1ccc(Cl)cc1NC(=O)CN(C)C(=O)c1sc2ccccc2c1Cl,-5,21%,1,5.6µM*
c1ccc(N2CCN(c3ncnc4c3nc3n4CCCCC3)CC2)cc1,16,2%,.,-8%
CCC(=O)Nc1ccccc1-c1nc2ccccc2n(C(CC)C(=O)Nc2cccc(C(C)=O)c2)c1=O (configuration not stated),-14,.,.,-14%
Cc1nc(C(=O)NCc2ccccc2)sc1C1(C)CC(c2ccccc2)=NO1 (configuration not stated),-18,8%,-50*,-27%
O=C(CCCCCN1C(=O)CCC1=O)Nc1ncn[nH]1,1,5%,-53*,3%
CCC(c1nnnn1-c1c(C)cccc1C)N1CCN(C/C=C/c2ccccc2)CC1 (configuration not stated),-4,12%,?,?
COc1ccc(CNS(=O)(=O)c2ccc(-c3cc(C(F)(F)F)on3)s2)cc1OC,-4,.,.,?
COc1cc2c(cc1OC)n(CC(=O)c1cccc(Cl)c1)c(=O)n1nc(CCn3nc(C)cc3C)nc21,10,.,.,-12%
Nc1ccc(-c2c3ccc(=O)cc-3oc3cc(O)ccc23)cc1C(=O)O,-16,6%,-55*,-6%
Cc1c(-c2nnc(SCC(=O)Nc3ccccc3F)o2)nnn1-c1ccc(F)cc1,-8,.,.,4%
Cc1cccc(CC(=O)NCc2nc3cccnc3n2Cc2ccc(F)cc2)c1,-6,.,.,-9%
